Bioassay records deposited in PubChem BioAssay by National Center for Advancing Translational Sciences (NCATS).
Compounds with a hit are over-represented: about 2.6% of the library has one in this group of screens.
Cruzain Triton = cruzain (T. cruzi) inhibition with detergent | P25779 | purified cruzain, Z-FR-AMC fluorescence, 0.01% Triton | Potency, µM, hits mostly inhibitors | hit rate 0.43% among 200,000 | AID 1478; note: nearly all actives have a fitted effect of over 40% in size
Target sequence (P25779 123-467 limits assumed): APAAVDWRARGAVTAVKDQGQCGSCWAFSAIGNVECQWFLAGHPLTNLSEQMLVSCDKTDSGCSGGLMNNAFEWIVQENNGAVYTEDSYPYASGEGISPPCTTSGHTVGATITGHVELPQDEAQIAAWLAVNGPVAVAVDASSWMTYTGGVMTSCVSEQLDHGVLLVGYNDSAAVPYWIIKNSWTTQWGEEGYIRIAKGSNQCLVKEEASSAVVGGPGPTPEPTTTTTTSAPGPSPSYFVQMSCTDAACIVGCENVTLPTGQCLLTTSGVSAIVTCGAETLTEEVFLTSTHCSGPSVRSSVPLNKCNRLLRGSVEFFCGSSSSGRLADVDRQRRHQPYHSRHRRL
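15 min RT preincubation of 1.5 nM cruzain with compound, then 2 uM Z-FR-AMC added; kinetic AMC fluorescence, 60 s delta. Triton X-100 0.01%, pH 5.5.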
Cruzain noTriton = inhibitors of Trypanosoma cruzi cruzain without detergent | Potency, µM, usual class: inhibitors | hit rate 2.3% among 200,000 | purified cruzain, Z-FR-AMC fluorescence, no detergent | AID 1476; note: nearly all actives have a fitted effect of over 40% in size
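Detergent-free condition (0.00005% Triton X-100) in acetate buffer pH 5.5 with DTT. 1.5 nM enzyme and compound were pre-mixed 15 min, then 2 uM Z-FR-AMC substrate added; reaction progress from fluorescence change between first and third reads (60 s).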
A number is an active result; . = inactive; ? = inconclusive. Calls come from the whole dose curve; as a rule, active = well fitted curve in the direction sought with a large enough effect; inconclusive = small, poorly fitted or top-dose-only effect, or another doubt; inactive = no such curve, though single readings can be large; an effect the other way counts as inactive or inconclusive.

SMILES	Cruzain Triton	Cruzain noTriton
COc1cccc(Cn2c(=O)c(-c3ccc(F)cc3)nc3cnc(OC)nc32)c1	.	.
CCN(CC)Cc1c(O)ccc2c(C)c(CC(=O)OC)c(=O)oc12	25µM	?
O=c1oc2ccc3ccccc3c2cc1-c1nnc(Nc2cccc(C(F)(F)F)c2)s1	.	.
Cc1cc2c(cc1S(=O)(=O)N(CCO)Cc1ccccc1)OCC(=O)N2	.	.
Cn1c(Oc2ccc(F)cc2)nc2c1c(=O)n(Cc1ccccc1Cl)c(=O)n2C	.	.
CCc1nn(CC(=O)NCC(C)c2ccccc2)c(=O)c2cc3c(OC)cccc3n12 (configuration not stated)	.	.
COc1ccc(-c2csc(NC(=O)c3cccc(S(=O)(=O)N4CCN(C)CC4)c3)n2)cc1	.	.
O=C(Cn1cnc2c(cnn2-c2ccc(Cl)cc2)c1=O)NC1CCCCC1	.	10µM
COc1ccc(CCNC(=O)C(=O)NCC(c2ccc3c(c2)OCO3)N2CCOCC2)cc1OC (configuration not stated)	.	.
COc1ccc(CNC(=O)c2ccc3c(c2)N(Cc2cccc(Cl)c2)C(=O)c2ccccc2S3)c(OC)c1	.	13µM
Cc1cc(C)cc(N2C(=O)CS(=O)(=O)C23C(=O)N(Cc2ccc(F)cc2)c2ccc(C)cc23)c1 (configuration not stated)	.	?
CCOc1cc(/C=N/NC(=O)CNc2ccc(C)cc2)ccc1OC(=O)c1ccccc1	.	10µM
O=C(Oc1ccc([N+](=O)[O-])cc1)c1cccnc1	.	.
COc1cccc(Cn2cnc3c2c(=O)n(C)c(=O)n3C)c1	.	.
CN1CCN(c2ncc3nc(-c4ccccc4)c(=O)n(-c4ccccc4)c3n2)CC1	25.1µM	?
Cc1sc2nc(SCc3nc4ccccc4[nH]3)n(Cc3ccco3)c(=O)c2c1C	.	31.6µM
Cc1ccc2nc(-c3ccc(NC(=O)CCN4C(=O)c5ccccc5C4=O)cc3)sc2c1	.	?
Cc1ccc(NC(=O)CS(=O)(=O)c2nc(-c3ccc(C)cc3)cn2-c2ccc(C)cc2)cc1	.	13µM
Cc1cc2oc(=O)cc(-c3ccccc3)c2c(C)c1-c1ccc(C(F)(F)F)cc1	.	?
c1ccc(CCNc2nc3ccccc3n3nnnc23)cc1	.	13µM
COc1cc(/C=C(\C#N)c2nc3ccc(C)cc3[nH]2)c([N+](=O)[O-])cc1OC	.	?
CCOc1ccc(CCNC(=O)C2CCN(c3nnc(-n4cccc4)s3)CC2)cc1OCC	.	.
S=C(NCCC(c1ccccc1)c1ccccc1)Nc1cccc(Cl)c1	.	16µM
O=C(COC(=O)CCCNC(=O)c1ccc(Cl)cc1)Nc1cc(Cl)c(Cl)cc1Cl	.	.
CC(C)C(NC(=O)c1ccco1)C(=O)NCC(c1ccco1)N1CCCCC1 (configuration not stated)	14µM	?
SMILES	Cruzain Triton	Cruzain noTriton
c1ccc2[nH]c(CSc3nc4ccccc4o3)nc2c1	.	13µM
COC(=O)c1ccccc1NC(=O)C1CCCN(c2nnc(C)c3c(C)n(-c4ccccc4)nc23)C1 (configuration not stated)	.	.
COc1ccc2[nH]cc(CCNc3ncnc4ccc(-c5ccc6c(c5)OCO6)cc34)c2c1	.	31.6µM
CCOC(=O)c1ccc(NC(=O)c2c(-c3c(F)cccc3Cl)noc2C)cc1	.	.
Cc1cccc2sc(N(Cc3cccnc3)C(=O)Cc3ccccc3)nc12	.	.
Cc1cc(F)ccc1NC(=O)Cn1c(=O)ccc2cc(S(=O)(=O)N3CCC(C)CC3)ccc21	.	.
COc1cc2c(cc1NC(=O)c1ccncc1)oc1ccccc12	.	?
Cc1c(/C=N/NC(=O)CNc2ccccc2)c2ccccn2c1C(=O)c1ccc(Cl)cc1	.	?
O=C(C1=C[C@@H]2[C@H]3C(=O)N(c4ccc(Cl)cc4)C(=O)[C@H]3[C@@H](C(=O)c3ccc(Cl)cc3)N2C=C1)c1ccccc1	.	7.9µM
C(#Cc1ccccc1)C[N+]1(CC#Cc2ccccc2)CCCC1	.	.
CCOC(=O)C1=C(N)n2c(s/c(=C/c3ccco3)c2=O)=C(C(=O)OC)C1c1ccco1 (configuration not stated)	.	13µM
COc1cc2c(cc1NC(=O)c1cccnc1)oc1ccccc12	.	?
COc1cc2c(cc1NC(=S)Nc1cccc(C(F)(F)F)c1)oc1ccccc12	.	16µM
CCOC(=O)CCc1c(C)c2ccc(OCc3ccc([N+](=O)[O-])cc3)cc2oc1=O	.	10µM
CCOC(=O)c1ccc(NC(=O)c2ccc(NC(=O)c3ccccc3)cc2)cc1	.	.
CCOc1ccc(-c2noc(CSc3nnc(Cc4ccccc4)n3-c3cccc(C)c3)n2)cc1	.	.
CCc1ccc(CCC(=O)Nc2sc3c(c2C#N)CCCC3)o1	.	25µM
Cc1cc(C)cc(NC(=O)c2cccc(N3CCCS3(=O)=O)c2)c1	.	.
CCOc1ccc(C(=O)/C=C/Nc2ccc(S(=O)(=O)N=C(N)N)cc2)cc1	.	.
CCC(=O)OCc1cnc(C)c2oc(=O)c(C(=O)Nc3ccc(CC)cc3)cc12	.	.
O=C(CO/N=C/c1cccc([N+](=O)[O-])c1)NC1CCCCCC1	.	.
c1ccc2oc(C3=NNC(=NC4CC4)SC3)cc2c1	.	15.8µM
Cc1cc(/C=C2\SC(=S)N(Cc3ccco3)C2=O)c(C)n1-c1ccccc1	.	10µM
CCC1CN(C(=O)N2CCC(C(=O)Nc3cc(C)ccc3C)CC2)c2ccccc2O1 (configuration not stated)	.	.
CCN(CC)c1ccc(/C=c2\sc3nnc(-c4ccccc4Cl)n3c2=O)cc1	.	12.6µM
SMILES	Cruzain Triton	Cruzain noTriton
Cc1c(/C=C(\C#N)c2nn(-c3ccccc3)c(N)c2C#N)c2ccccc2n1Cc1ccc(F)cc1	.	4µM
CCOc1ccc(Nc2cc(C)c(C#N)c3nc4ccccc4n23)cc1	.	.
CN1CCN(c2ncc3nc(-c4cccc(C#N)c4)c(=O)n(Cc4ccc(F)cc4)c3n2)CC1	.	?
Cc1ccc(NC(=O)COC(=O)CNC(=O)c2ccc3ccccc3c2)c([N+](=O)[O-])c1	7.08µM	3.16µM
Cc1c(Cc2ccccc2)sc(/N=C/c2c(O)ccc3ccccc23)c1C(N)=O	.	.
Cc1ccc(S(=O)(=O)Nc2ccc3c(c2)CCC3)cc1	.	.
COc1ccc(CCNc2ccncn2)cc1OC	.	.
Cc1cccc(C(=O)Nc2cccc(C(=O)OCc3cc(=O)n4c5c(sc4n3)CCCC5)c2)c1	.	.
CCCCN(CC)CCCNC(=O)c1ccc2c(c1)NC(=O)CN2C	.	.
CN(Cc1ccccc1)c1ccc(-c2nc(-c3ccncc3)no2)cc1[N+](=O)[O-]	.	.
O=C(CCS(=O)(=O)c1ccccc1)Nc1ccc(-c2nc3ccccc3s2)c(O)c1	.	10µM
CCOc1ccc(-c2nnn(CC(=O)NCc3ccc(OC)cc3)n2)cc1OCC	.	.
O=S(=O)(Nc1ccc(F)c(C(F)(F)F)c1)c1ccc(N2CCCCS2(=O)=O)cc1	.	.
CCCc1nn2c(=O)cc(COC(=O)c3cccc(NC(=O)c4ccc(OCC)cc4)c3)nc2s1	.	.
CC(C)CCNC(=O)N1CCN(S(=O)(=O)c2ccc3c(ccn3C)c2)CC1	.	.
COc1ccc(-c2csc(N3CCC(c4ccccc4)C3)n2)cc1 (configuration not stated)	.	.
COc1ccc([N+](=O)[O-])cc1NC(=O)CSc1ccccc1	.	.
COC(=O)c1cc2sc(Cl)cc2n1CC(=O)Nc1cc(OC)cc(OC)c1	.	.
O=C(CSc1nc(-c2ccc(F)cc2)nc2c1Cc1ccccc1O2)Nc1cccc(C(=O)O)c1	.	.
Cc1cc(=O)oc2cc(OCC(=O)NCCc3nc4ccccc4[nH]3)ccc12	12.6µM	2.51µM
CCCC(=O)Nc1nc(C)c(-c2csc(Nc3ccccc3OC)n2)s1	.	.
CSc1nc(N)nc(SCC(=O)C23CC4CC(CC(C4)C2)C3)c1C#N	.	.
